The full ranking holds about 33,000 sequences; the median of “e-score” is about -0.05, and the highest 2% start at about 0.38. This excerpt belongs to a sample that is enriched for the highest values.
Molecular target: T1, SIX1-Q177R homeodomain (human, UniProt Q15475 108-198, Q177R)
T1 sequence: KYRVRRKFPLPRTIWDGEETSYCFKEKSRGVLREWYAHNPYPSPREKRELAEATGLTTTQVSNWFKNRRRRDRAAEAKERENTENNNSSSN
Test: universal protein binding microarray; Universal all-10-mer PBM (8x60K, AMADID 030236), 300 nM GST-tagged protein, Alexa Fluor 488 anti-GST; buffer, salt, pH and temperature not stated (as in Berger); high values mean tight binding
Conditions: protein: ivt; tags: N-terminal GST; dsDNA, one strand shown
Procedure, shortened: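 Binding was expressed as 8-mer E-scores calculated with the Universal PBM Analysis Suite. The GST-tagged homeodomains, made by in vitro transcription/translation, were applied in duplicate at 300 nM final concentration to universal 'all 10-mer' protein binding microarrays (8×60K format).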

ACGGGGTG and ACCTGGTG are within error of each other in binding signal: 0.338 ± 0.0174 E-score for the first, 0.322 ± 0.00697 E-score for the second.

ACAATACA and CTAGGACA are within error of each other in binding signal: 0.194 ± 0.0158 E-score for the first, 0.162 ± 0.0316 E-score for the second.

TAATCACA and GGGGTTGA are within error of each other in binding signal: 0.213 ± 0.0222 E-score for the first, 0.2 ± 0.025 E-score for the second.

First: CGACACTA
Second: CGACACTC
The binding signal of the first is lower: 0.41 ± 0.00325 E-score for the first, 0.437 ± 0.00883 E-score for the second.

Compared with AGACACTC, AGACACTA is lower in binding signal: 0.3634 ± 0.00141 E-score for the first, 0.343 ± 0.00686 E-score for the second.

Going from GGACACTA to ACGCCCGA, the binding signal falls from 0.358 ± 0.00739 E-score to 0.17 ± 0.0302 E-score.

CCTGCACC and ACCCAAGT are within error of each other in binding signal: 0.16 ± 0.00461 E-score for the first, 0.157 ± 0.00998 E-score for the second.

Compared with AAGCACCA, CCGGATAC is higher in binding signal: 0.24 ± 0.00412 E-score for the first, 0.262 ± 0.00585 E-score for the second.

Compared with CCGGACAC, ACGGAGTC is lower in binding signal: 0.427 ± 0.0142 E-score for the first, 0.181 ± 0.0091 E-score for the second.

Compared with GCGGATAC, ACGGATAC is higher in binding signal: 0.2681 ± 0.00246 E-score for the first, 0.28 ± 0.00317 E-score for the second.

Going from GCGCACAC to ACGGACAC, the binding signal rises from 0.289 ± 0.0303 E-score to 0.41 ± 0.0174 E-score.

First: CCGGACGA
Second: GCGGACAC
The binding signal of the first is lower: 0.185 ± 0.0376 E-score for the first, 0.406 ± 0.0139 E-score for the second.

First: CCCTCTGA
Second: CACTGAGA
The binding signal of the first is lower: 0.153 ± 0.0264 E-score for the first, 0.202 ± 0.0113 E-score for the second.

GCTTAACA and ACCAGAGT are within error of each other in binding signal: 0.171 ± 0.0194 E-score for the first, 0.16 ± 0.0333 E-score for the second.

ACCCTTAA and ATCCCTAG are within error of each other in binding signal: 0.175 ± 0.0783 E-score for the first, 0.154 ± 0.00215 E-score for the second.

Going from CACTCGTA to CGGCGTAC, the binding signal rises from 0.152 ± 0.0172 E-score to 0.209 ± 0.00229 E-score.

First: TATGGACA
Second: CACTTTAC
The binding signal of the first is lower: 0.167 ± 0.0099 E-score for the first, 0.221 ± 0.0328 E-score for the second.

ACCCCTTG and ACCCCTTC are within error of each other in binding signal: 0.237 ± 0.00827 E-score for the first, 0.2425 ± 0.00198 E-score for the second.

First: ACACCTTA
Second: ACACTTTG
The binding signal of the first is higher: 0.456 ± 0.00729 E-score for the first, 0.31 ± 0.0292 E-score for the second.

Compared with CCACCTTC, ACCCCTTA is higher in binding signal: 0.19 ± 0.00382 E-score for the first, 0.228 ± 0.014 E-score for the second.

First: ACACGTTA
Second: ACACCTTC
The binding signal of the first is lower: 0.297 ± 0.0383 E-score for the first, 0.46 ± 0.0107 E-score for the second.

Going from ACACCTTG to GACAGGGC, the binding signal falls from 0.44 ± 0.00935 E-score to 0.162 ± 0.0431 E-score.

TTACACAA and GAAGCACC are within error of each other in binding signal: 0.223 ± 0.0118 E-score for the first, 0.238 ± 0.00424 E-score for the second.

Compared with GTACCCCA, ATACGACA is lower in binding signal: 0.247 ± 0.0214 E-score for the first, 0.18 ± 0.0318 E-score for the second.

Compared with ACCCAAGA, CACCGCAG is higher in binding signal: 0.163 ± 0.00205 E-score for the first, 0.241 ± 0.0286 E-score for the second.

Compared with AGAAAACA, GGAAACAC is higher in binding signal: 0.192 ± 0.0184 E-score for the first, 0.374 ± 0.004 E-score for the second.

GAAAACAC and AGAAACAC are within error of each other in binding signal: 0.383 ± 0.0136 E-score for the first, 0.408 ± 0.0147 E-score for the second.

CGAAACAC and AAAAACAC are within error of each other in binding signal: 0.339 ± 0.0288 E-score for the first, 0.368 ± 0.0203 E-score for the second.

Going from GGGATCCC to GGTGCATA, the binding signal falls from 0.31 ± 0.0322 E-score to 0.195 ± 0.0199 E-score.

First: GGGATCAA
Second: CGTGTTCC
The binding signal of the first is lower: 0.189 ± 0.0285 E-score for the first, 0.34 ± 0.0151 E-score for the second.

Going from CGTGTTCA to GGTGCTCA, the binding signal falls from 0.4087 ± 0.0026 E-score to 0.25 ± 0.046 E-score.

First: GGTGTTCA
Second: GGGGTTCA
The binding signal of the first is higher: 0.4614 ± 0.000559 E-score for the first, 0.256 ± 0.0435 E-score for the second.

First: AGTGTTCA
Second: CCCGATGA
The binding signal of the first is higher: 0.343 ± 0.0114 E-score for the first, 0.16 ± 0.00231 E-score for the second.

CTCCCGCA and ACCCAGGC are within error of each other in binding signal: 0.155 ± 0.0331 E-score for the first, 0.162 ± 0.0568 E-score for the second.

Going from CCCCGCGG to GTACGACA, the binding signal rises from 0.193 ± 0.0298 E-score to 0.297 ± 0.0138 E-score.

Going from CGTGGTGC to GGTGCAAC, the binding signal rises from 0.187 ± 0.0118 E-score to 0.272 ± 0.00472 E-score.

ACACCATG and ACACCATC are within error of each other in binding signal: 0.4696 ± 0.00232 E-score for the first, 0.4671 ± 0.000891 E-score for the second.

Compared with ATACCATC, ACACCATA is higher in binding signal: 0.151 ± 0.00506 E-score for the first, 0.459 ± 0.00633 E-score for the second.

Compared with ACTCCATA, GCACCATA is lower in binding signal: 0.2012 ± 0.000827 E-score for the first, 0.174 ± 0.00986 E-score for the second.

ACCCCATG and ACTCCATG are within error of each other in binding signal: 0.226 ± 0.0299 E-score for the first, 0.212 ± 0.0247 E-score for the second.

ACCCCATC and ATTTTACA are within error of each other in binding signal: 0.245 ± 0.00929 E-score for the first, 0.19 ± 0.0629 E-score for the second.

Compared with TGGGTACA, ATCGCGGG is lower in binding signal: 0.29 ± 0.00578 E-score for the first, 0.167 ± 0.0319 E-score for the second.

AGGGTAGG and CCCCAAGA are within error of each other in binding signal: 0.176 ± 0.00576 E-score for the first, 0.156 ± 0.0279 E-score for the second.
